# The list is not random: actives were taken first. Their share in the collection is about 2.9%.
# ZTA DNA inh: blocks Epstein-Barr virus ZTA, an EBNA-1 counter-screen; ZTA-DNA binding, fluorescence polarization; inhibition, % at 11 µM; 320,000 compounds, 0.15% hits; P03206; in the data active means inhibition above about 33%
# Target sequence (P03206 whole entry, looked up): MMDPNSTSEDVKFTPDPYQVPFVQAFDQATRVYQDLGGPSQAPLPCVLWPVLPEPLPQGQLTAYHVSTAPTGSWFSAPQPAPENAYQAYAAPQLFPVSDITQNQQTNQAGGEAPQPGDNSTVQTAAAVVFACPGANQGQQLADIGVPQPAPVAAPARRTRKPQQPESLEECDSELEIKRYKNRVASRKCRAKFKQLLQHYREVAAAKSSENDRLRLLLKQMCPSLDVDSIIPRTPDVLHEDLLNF
# pPAFAH inh: pPAFAH enzyme inhibitors, primary screen, biochemical, fluorescence polarization, human | recombinant pPAFAH, FP-rhodamine probe fluorescence polarization | Platelet-activating factor acetylhydrolase (Homo sapiens), Q13093 | 330,000 compounds, 1.5% hits | inhibition, % at 3.39 µM;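 active means inhibition above the mean inhibition across the screen plus 3 SD, cut at about 25% in these data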;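 further: inhibitors block binding of the rhodamine activity-based probe so polarization drops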
# PAFAH1B3 FP inh: PAFAH1B3 enzyme inhibitors, primary screen, biochemical, fluorescence polarization, human. Platelet-activating factor acetylhydrolase IB subunit alpha1 (Homo sapiens), Q15102. recombinant PAFAH1B3, FP-rhodamine probe. inhibition, % at 3.39 µM. 340,000 compounds, 0.28% hits. AID 492972, 2010;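 active means inhibition above the screen-wide average of all tested compounds plus 3 SD, cut at about 25% in these data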
# EBNA-1 inhibitor: EBNA-1 DNA-binding inhibitors, primary screen, biochemical, fluorescence polarization | inhibition, % at 14.8 µM | 300,000 compounds, 0.34% hits; in the data active means inhibition above about 28%
# PAFAH2 inh: PAFAH2 enzyme inhibitors, primary screen, biochemical, fluorescence polarization, human; Platelet-activating factor acetylhydrolase 2, cytoplasmic (Homo sapiens), Q99487; recombinant PAFAH2, FP-rhodamine activity probe; inhibition, % at 3.39 µM; 340,000 compounds, 0.99% hits;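 active means inhibition above the mean over all tested compounds plus 3 SD, cut at about 30% in these data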;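 further: inhibitors block probe labeling of enzyme so polarization drops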
# PAFAH1B2 inh: PAFAH1B2 enzyme inhibitors, primary screen, biochemical, fluorescence polarization, human | recombinant PAFAH1B2, FP-rhodamine activity probe | inhibition, % at 3.39 µM | 340,000 compounds, 1.2% hits;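 active means inhibition above the mean of all tested compounds plus 3 SD, cut at about 24% in these data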
# Target sequence (P68402 whole entry, looked up): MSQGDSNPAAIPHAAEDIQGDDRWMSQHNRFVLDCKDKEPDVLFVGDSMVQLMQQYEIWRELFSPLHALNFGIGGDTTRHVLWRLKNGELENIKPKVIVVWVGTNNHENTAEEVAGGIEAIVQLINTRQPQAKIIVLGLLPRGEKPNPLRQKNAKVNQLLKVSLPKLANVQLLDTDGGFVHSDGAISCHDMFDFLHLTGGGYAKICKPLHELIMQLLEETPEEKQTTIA
# Numbers stand for hits; n = inactive; x = no result given.
SMILES,ZTA DNA inh,pPAFAH inh,PAFAH1B3 FP inh,EBNA-1 inhibitor,PAFAH2 inh,PAFAH1B2 inh
O=C(C[C@H]1C/C=C\C[C@@H](Cc2ccc(F)cc2)C(=O)OC[C@H]2CCCN2C1=O)N[C@H](CO)Cc1ccccc1,x,n,n,x,n,28.5
Cc1ccc(CNS(=O)(=O)c2ccc(Br)s2)cc1,n,n,n,n,n,25.1
COCc1nc(-c2ccc(-c3ccccc3)nc2OC)no1,n,26.1,n,n,n,n
Fc1ccc(COc2cccc3cccnc23)cc1,n,n,x,n,x,x
COc1ccc(OC)c(NC(=O)CSc2nnc(CNC(=O)COc3ccc(Cl)cc3)o2)c1,n,n,n,n,n,28
Oc1ccc(-c2nc3ccc4ccccc4c3c3c2CCC3)cc1O,n,32.9,n,n,n,n
Oc1c(Cl)cc(CN2CCCCC2)c2cccnc12,n,n,n,n,n,n
Cc1ccc(NS(=O)(=O)c2cc(C(=O)NCc3ccncc3)ccc2C)cc1,x,x,n,x,n,n
O=C1NCCCC1C(=O)N/N=C/c1cccc(Cl)c1 (configuration not stated),n,n,n,n,n,n
CCC(/C=C1\Sc2ccc(OC)cc2N1CC)=C\c1sc2ccc(OC)cc2[n+]1CCCS(=O)(=O)[O-],104,n,n,56,n,n
CC(NC(=O)COC(=O)c1ccc(N(C)C)cc1)c1ccccc1 (configuration not stated),n,32.8,n,n,78.7,n
COc1cc(OC)cc(C(=O)NCC(=O)OC2CCCCC2=O)c1 (configuration not stated),n,n,n,x,n,n
Fc1ccc(-c2n[nH]c(=S)n2Cc2ccccc2)cc1,n,n,n,n,n,28.2
Cc1[nH]nc2c1C(c1ccc(Cl)cc1)C(C#N)=C(N)O2 (configuration not stated),n,n,n,n,n,28.4
CCC(C)(C)C1CCc2c(sc(NC(=O)c3ccoc3C)c2C(N)=O)C1 (configuration not stated),n,n,n,n,n,n
O=C(COC(=O)c1cccc(-n2cnnn2)c1)c1ccc(F)cc1,n,n,n,n,n,n
CCOC(=O)c1sc2nc3c(SCCC#N)cc(C(=O)c4cc(F)ccc4O)cn3c(=O)c2c1C,n,n,n,n,n,n
C[C@H]1COC(=O)CCCC/C=C\C[C@H](CC(=O)N(CCO)Cc2ccccc2)C(=O)N1,x,n,n,x,n,n
CCOC(=O)C1Nc2ccccc2C2C(O)C(O)CC12 (configuration not stated),n,n,37.7,n,n,n
CCOC(=O)C1=C(C)NC2=C(C(=O)c3ccccc32)C1c1cccc2ccccc12 (configuration not stated),n,n,n,n,n,n
CC(C)(C)C1CCC2(CC1)C(C#N)=C(SCC(=O)Nc1ccccc1)NC(=O)C2C#N (configuration not stated),n,n,n,n,n,57.5
CN(C)C1=NCCN1CCC1CCCC1,n,n,n,n,n,n
Cc1ccc(C(=O)NNC(=O)C2CCN(S(=O)(=O)c3ccc(Cl)cc3)CC2)cc1,n,n,n,n,n,26.4
CCOc1ccc(CCNS(=O)(=O)c2ccc3c(c2)N(C(C)=O)CCO3)cc1OCC,n,n,n,n,n,n
O=C(NS(=O)(=O)Nc1ccccc1)C1=C(N2CCCC2)COC1=O,x,n,n,x,n,n
SMILES,ZTA DNA inh,pPAFAH inh,PAFAH1B3 FP inh,EBNA-1 inhibitor,PAFAH2 inh,PAFAH1B2 inh
O=C(NCC1CCCO1)c1ccc(COc2ccc(Cl)cc2)cc1 (configuration not stated),n,n,n,n,n,29.1
CCC1CCc2c(sc(NC(=O)c3ccoc3C)c2C(N)=O)C1 (configuration not stated),n,25,n,n,n,n
Cc1cccc(-c2cc3c(N=O)c4ccccc4c-3n[nH]2)c1,n,n,n,29.7,n,n
CCOc1ccc(NC(=O)Nc2cc(C(=O)O)ccc2N2CC3CC(C2)c2cccc(=O)n2C3)cc1 (configuration not stated),n,30,n,n,n,n
Cc1ccc(C)c(NC(=O)C(Sc2nnc(-c3cccs3)o2)c2ccccc2)c1 (configuration not stated),n,n,n,n,n,n
COc1cc(/C=C2\SC(=O)N(c3ccc(Cl)cc3)C2=O)cc([N+](=O)[O-])c1O,x,x,n,x,n,n
CC(=O)Nc1sc(NC(=O)c2ccc(C)cc2)nc1-c1cccs1,n,n,n,n,n,n
O=C(COC(=O)/C=C/c1cccc(F)c1)Nc1ccc(Cl)cn1,n,n,n,n,n,n
O=C(N/N=C/c1ccncc1)c1cc2ccccc2cc1O,x,x,n,x,n,n
Cc1ccc(S(=O)(=O)Nc2nc(C)c(C(=O)NNS(=O)(=O)c3cc(C)ccc3C)s2)cc1,n,n,n,n,n,28
O=C(NCCN1CCCCC1)c1ccc(Oc2cc(Cl)cc(Cl)c2)o1,n,n,x,n,x,x
CCN(C(=O)CSc1ccc2c(c1)OCCO2)C1CCS(=O)(=O)C1 (configuration not stated),n,n,n,n,n,n
CCN(CC)S(=O)(=O)c1ccc(NC(=O)COC(=O)c2ccc(NC(=O)CC#N)cc2)cc1,n,26.1,n,n,n,n
COc1ccccc1N=c1oc2cc(O)ccc2cc1C(=O)NCC1CCCO1 (configuration not stated),n,26,n,n,n,n
O=C1NC(=Nc2ccccc2)/C(=C/c2ccco2)S1,n,34,n,n,n,n
CCOCCSc1nc2c(c(-c3cccs3)c1C#N)CC/C2=C/c1cccs1,n,26.7,n,n,n,n
CC(C)C[C@H](NC(=O)c1[nH]cnc1C(=O)N[C@@H](Cc1ccccc1)C(=O)OCc1ccccc1)C(=O)OCc1ccccc1,n,n,n,n,n,n
CC(=O)Nc1ccc(S(=O)(=O)N(C)c2ccc(OCCOc3ccccc3F)cc2)cc1,x,n,n,x,n,n
O=C(NCc1ccc2c(c1)OCO2)c1ccc(CSCc2ccc(Cl)cc2)o1,n,n,n,n,n,25.7
Cc1ccc(N=C2S/C(=C\c3cn(CC(=O)O)c4ccccc34)C(=O)N2C)cc1,n,26,n,n,n,n
CC(C)(C)[C@H]1COC(=O)[C@@H](Cc2ccc(F)cc2)CC/C=C/C[C@@H](CC(=O)N[C@@H](CO)Cc2ccccc2)C(=O)N1,x,n,n,x,n,27.3
COC(=O)Cc1ccc(NC(=S)NCCO)cc1,n,n,n,n,n,n
CC(=O)Nc1cc(OC(C)=O)c2nonc2c1OC(C)=O,70,n,68,n,n,34
COc1ccc(NS(=O)(=O)c2cccc(C(=O)NNC(=O)c3cc(S(N)(=O)=O)ccc3OC)c2)cc1,n,24.8,n,n,n,n
O=C(Nc1ccccc1Cl)Oc1ccc(-c2ccccc2)cc1,n,n,n,n,n,60
CC(C)CN1CCC(=O)N(CCSc2ccc(Br)cc2)CC1,n,n,n,n,n,n
COc1ccc(OC)c(CCNC(=O)CN2C(=O)COc3ccc(S(=O)(=O)N4CCOCC4)cc32)c1,n,n,n,n,n,n
CCN1CCN(S(=O)(=O)c2ccc(Cl)c(C(=O)NCCc3ccccc3)c2)CC1,n,n,n,n,n,n
Cc1ccccc1Cc1c(C)nc2c(C(=O)NCc3ccco3)cnn2c1C,n,27,n,n,n,n
